PubChem BioAssay (Tox21)
A number with no mark means an inactive call. Where a call stands in place of a potency, no number is given. Calls of active or inactive are those of the source. Unless noted, calls follow the shape of the dose curve; as a rule, active = well fitted curve in the direction sought with a large enough effect in the repeat runs; inconclusive = weak or mixed curves; inactive = no such curve, though single readings can be large; an effect the other way counts as inactive or inconclusive. Positions of bridges follow the written chain, without caps; N, C: chain ends. Non-standard residues stand in square brackets, D forms with d. Residues, ends and D or L forms follow the SMILES beside them. *: point of attachment. X2 = CC[C@H](C)CCCCC(=O)*; Dab = NCC[C@H](N)C(=O)O

What was measured:
[1] = qHTS assay to identify small molecule antagonists of the thyroid receptor (TR) signaling pathway - cell viability counter screen (AID 743064); also: nearly all actives have a fitted effect of over 50% in size; also: potency is read from the fitted curve at half-maximal effect
Procedure, shortened: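 Fluorescence from CellTiter-Fluor, added after 23.5 h exposure at 37 °C, reported viability of GH3.TRE-Luc cells co-treated with compound and 1 nM T3. Measured in the same wells as the luciferase TR readout.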

[2] = tested on: thyroid hormone receptor (rat, GH3 cells); assay: qHTS assay to identify small molecule agonists of the thyroid receptor (TR) signaling pathway (AID 743066; calls by dose curve)
[3] = molecular target: Estrogen receptor (Homo sapiens) (UniProt P03372); assay: qHTS assay to identify small molecule antagonists of the estrogen receptor alpha (ER-alpha) signaling pathway (AID 743069; active = well fitted curve in the direction sought with a large enough effect in the signal ratio in the repeat runs, not every such curve was filed as active; inconclusive = weak or mixed curves, or effect the other way; inactive = no such curve, though single readings can be large or run the other way; the % refers to the signal ratio; also: potency is read from the fitted curve at half-maximal effect)
Sequence of Estrogen receptor (Homo sapiens) (P03372 whole entry, looked up): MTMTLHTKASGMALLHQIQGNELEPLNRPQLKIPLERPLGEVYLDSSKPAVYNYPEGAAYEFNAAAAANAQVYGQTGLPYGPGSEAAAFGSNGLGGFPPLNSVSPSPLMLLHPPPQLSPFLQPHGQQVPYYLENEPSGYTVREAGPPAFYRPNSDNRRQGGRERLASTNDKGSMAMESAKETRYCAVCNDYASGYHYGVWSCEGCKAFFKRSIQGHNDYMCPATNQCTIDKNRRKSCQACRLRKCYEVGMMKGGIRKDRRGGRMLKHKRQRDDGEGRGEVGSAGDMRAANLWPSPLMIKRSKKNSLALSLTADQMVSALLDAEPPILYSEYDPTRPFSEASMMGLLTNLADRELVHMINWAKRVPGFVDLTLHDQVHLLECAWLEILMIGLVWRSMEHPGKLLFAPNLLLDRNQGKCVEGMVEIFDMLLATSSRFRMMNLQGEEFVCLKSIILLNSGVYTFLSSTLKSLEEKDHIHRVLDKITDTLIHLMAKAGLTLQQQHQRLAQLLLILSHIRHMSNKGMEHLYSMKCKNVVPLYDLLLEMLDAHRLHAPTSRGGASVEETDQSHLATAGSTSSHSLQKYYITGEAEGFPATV
Procedure, shortened: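 Reporter cells (ER-alpha-bla, HEK293 background) are conditioned overnight in stripped-serum medium (2% charcoal-stripped FBS). Compound and 17beta-estradiol exposure runs 18 hr at 37C, 5% CO2.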

[4] = molecular target: Estrogen receptor (Homo sapiens) (UniProt P03372); assay: qHTS assay to identify small molecule agonists of the estrogen receptor alpha (ER-alpha) signaling pathway (AID 743075; calls by dose curve;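 also: HEK293 GripTite cells with ER-alpha and UAS-driven beta-lactamase reporter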)
[5] = molecular target: Estrogen receptor (Homo sapiens) (UniProt P03372); assay: qHTS assay to identify small molecule agonists of the estrogen receptor alpha (ER-alpha) signaling pathway using the BG1 cell line (AID 743079); conditions: BG1Luc4E2 cells, ERE-luciferase agonist, 22 h; activation: at 70.3 µM (top of the series); also: nearly all actives have a fitted effect of over 20% in size; also: potency is read from the fitted curve at half-maximal effect
[6] = qHTS assay to identify small molecule antagonists of the estrogen receptor alpha (ER-alpha) signaling pathway using the BG1 cell line (AID 743080; calls by dose curve;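 also: BG1 cells stimulated with 17beta-estradiol alongside compound; nearly all actives have a fitted effect of over 25% in size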; also: potency is read from the fitted curve at half-maximal effect)
Procedure, shortened: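 BG1-Luc-4E2 cells (endogenous full-length ER-alpha, stable 4×ERE-luciferase) were starved 5 days in phenol-red-free medium with 10% charcoal-stripped FBS, plated 24 h, then given compound plus 17beta-estradiol for 21.5 h at 37 C; ONE-Glo luminescence read after 30 min.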

[7] = qHTS assay to identify small molecule antagonists of the estrogen receptor alpha (ER-alpha) signaling pathway using the BG1 cell line - cell viability counter screen (AID 743081);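 also: compound given together with 17beta-estradiol as the ER stimulus; nearly all actives have a fitted effect of over 45% in size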
Aromatase (Homo sapiens) = Aromatase (Homo sapiens) (UniProt P11511); assay: qHTS assay to identify aromatase inhibitors (AID 743083); also: nearly all actives have a fitted effect of over 55% in size
Sequence of Aromatase (Homo sapiens) (P11511 whole entry, looked up): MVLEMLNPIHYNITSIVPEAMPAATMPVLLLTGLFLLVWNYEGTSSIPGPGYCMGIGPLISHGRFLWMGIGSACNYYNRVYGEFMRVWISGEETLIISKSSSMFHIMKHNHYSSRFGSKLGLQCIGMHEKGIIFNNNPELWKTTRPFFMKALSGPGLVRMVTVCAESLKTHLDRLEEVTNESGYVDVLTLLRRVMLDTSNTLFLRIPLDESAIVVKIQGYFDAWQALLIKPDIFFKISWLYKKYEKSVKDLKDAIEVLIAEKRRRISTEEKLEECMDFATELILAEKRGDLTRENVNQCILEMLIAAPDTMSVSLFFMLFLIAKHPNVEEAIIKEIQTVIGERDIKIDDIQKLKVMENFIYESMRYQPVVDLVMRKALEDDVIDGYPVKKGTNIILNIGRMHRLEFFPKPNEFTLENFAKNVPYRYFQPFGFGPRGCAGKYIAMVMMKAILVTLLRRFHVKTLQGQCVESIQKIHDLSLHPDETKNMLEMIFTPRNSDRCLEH

[8] = qHTS assay to identify aromatase inhibitors - cell viability counter screen (AID 743084);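 also: cells stimulated with testosterone during compound exposure; nearly all actives have a fitted effect of over 55% in size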
[9] = molecular target: Aryl hydrocarbon receptor (Homo sapiens) (UniProt P35869); assay: qHTS assay to identify small molecule that activate the aryl hydrocarbon receptor (AhR) signaling pathway (AID 743085); also: nearly all actives have a fitted effect of over 15% in size; also: potency is read from the fitted curve at half-maximal effect;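 as to activation: HG2L7.5c1 human HepG2 liver cells with stably integrated DRE-driven firefly reporter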
Sequence of Aryl hydrocarbon receptor (Homo sapiens) (P35869 whole entry, looked up): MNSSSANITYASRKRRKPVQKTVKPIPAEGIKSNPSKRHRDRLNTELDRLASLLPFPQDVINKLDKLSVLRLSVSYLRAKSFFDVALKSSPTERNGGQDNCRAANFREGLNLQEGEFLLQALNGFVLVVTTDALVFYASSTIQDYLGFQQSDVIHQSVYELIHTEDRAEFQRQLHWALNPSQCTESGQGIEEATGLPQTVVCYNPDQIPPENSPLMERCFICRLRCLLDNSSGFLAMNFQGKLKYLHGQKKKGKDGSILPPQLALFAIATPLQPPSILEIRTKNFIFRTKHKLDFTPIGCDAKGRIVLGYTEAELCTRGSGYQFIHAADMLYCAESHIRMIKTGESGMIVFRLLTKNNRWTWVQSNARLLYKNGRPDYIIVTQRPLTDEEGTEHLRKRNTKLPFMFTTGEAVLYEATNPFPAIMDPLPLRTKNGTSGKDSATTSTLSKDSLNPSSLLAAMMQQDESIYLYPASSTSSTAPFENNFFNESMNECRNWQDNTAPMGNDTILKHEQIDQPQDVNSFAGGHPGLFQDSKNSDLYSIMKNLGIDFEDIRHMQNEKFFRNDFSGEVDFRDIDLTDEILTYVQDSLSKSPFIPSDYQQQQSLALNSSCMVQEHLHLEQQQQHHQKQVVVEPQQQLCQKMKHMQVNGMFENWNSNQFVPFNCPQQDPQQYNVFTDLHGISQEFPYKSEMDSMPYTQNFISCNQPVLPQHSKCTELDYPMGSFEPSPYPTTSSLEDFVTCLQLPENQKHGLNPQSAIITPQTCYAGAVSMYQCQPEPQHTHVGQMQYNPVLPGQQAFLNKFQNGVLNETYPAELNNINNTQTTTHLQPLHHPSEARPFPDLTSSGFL
Procedure, shortened: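 Cell line HG2L7.5c1 (human hepatoma, 20× DRE-luc). Plated, 5 h 37C, compound/DMSO added, 24 h 37C. CellTiter-Fluor 30 min 37C → fluorescence; then ONE-Glo 30 min RT → luminescence.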

[10] = qHTS assay to identify small molecule that activate the aryl hydrocarbon receptor (AhR) signaling pathway - cell viability counter screen (AID 743086);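 also: HepG2 liver cells carrying the AhR DRE luciferase reporter; nearly all actives have a fitted effect of over 45% in size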
Procedure, shortened: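 HepG2-AhR-luc (HG2L7.5c1) cells, 4000/well, treated 24 h at 37 C with compound; viability measured as CellTiter-Fluor fluorescence after 30 min in the same wells as the luciferase read.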

[11] = molecular target: Peroxisome proliferator-activated receptor gamma (Homo sapiens) (UniProt P37231); assay: qHTS assay to identify small molecule agonists of the peroxisome proliferator-activated receptor gamma (PPARg) signaling pathway (AID 743094; active = well fitted activation curve with a large enough effect in the signal ratio in the repeat runs, not every such curve was filed as active; inconclusive = weak or mixed curves, or effect the other way; inactive = no such curve, though single readings can be large or run the other way; the % refers to the signal ratio)
Sequence of Peroxisome proliferator-activated receptor gamma (Homo sapiens) (P37231 whole entry, looked up): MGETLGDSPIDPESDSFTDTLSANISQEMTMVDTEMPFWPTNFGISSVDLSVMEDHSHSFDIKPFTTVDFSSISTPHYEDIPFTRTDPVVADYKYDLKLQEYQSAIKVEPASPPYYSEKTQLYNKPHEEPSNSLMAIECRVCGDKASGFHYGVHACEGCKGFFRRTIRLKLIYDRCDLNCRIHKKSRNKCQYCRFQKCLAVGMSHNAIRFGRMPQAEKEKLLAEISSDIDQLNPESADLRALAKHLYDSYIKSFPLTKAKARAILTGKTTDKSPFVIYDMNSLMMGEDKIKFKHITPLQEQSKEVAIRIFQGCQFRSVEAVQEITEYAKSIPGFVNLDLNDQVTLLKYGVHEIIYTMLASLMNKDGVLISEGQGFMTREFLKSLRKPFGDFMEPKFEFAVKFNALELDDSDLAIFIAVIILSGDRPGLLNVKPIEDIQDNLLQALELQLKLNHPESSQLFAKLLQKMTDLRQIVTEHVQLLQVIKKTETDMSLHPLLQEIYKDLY
Procedure, shortened: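 GeneBLAzer PPARg UAS-bla HEK293H cells carrying a stably integrated beta-lactamase reporter were pre-incubated 5 h at 37C, then exposed to compounds in DMSO for 17 h at 37C; LiveBLAzer B/G FRET substrate was added for 1 h at room temperature and fluorescence read.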

[12] = qHTS assay to identify small molecule phospholipidosis (PLD) inducers (AID 1259344; active = well fitted curve in the direction sought with a large enough effect; inconclusive = small, poorly fitted or top-dose-only effect, or another doubt; inactive = no such curve, though single readings can be large; an effect the other way counts as inactive or inconclusive)
Procedure, shortened: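 Quantitative HTS in HepG2: compound plus LipidTOX Red dye for 24 h, paraformaldehyde fixation with Hoechst 33342, widefield high-content imaging; amiodarone as positive and DMSO as negative control.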

[13] = molecular target: Nuclear receptor subfamily 1 group I member 2 (Rattus norvegicus) (UniProt Q9R1A7); assay: Rat pregnane X receptor (rPXR) activation by small molecules, qHTS assay (AID 1346983); conditions: rPXR luciferase reporter cells, One-Glo luminescence, 24 h; max activation: active compounds read high; also: nearly all actives have a fitted effect of over 20% in size
Sequence of Nuclear receptor subfamily 1 group I member 2 (Rattus norvegicus) (Q9R1A7 whole entry, looked up): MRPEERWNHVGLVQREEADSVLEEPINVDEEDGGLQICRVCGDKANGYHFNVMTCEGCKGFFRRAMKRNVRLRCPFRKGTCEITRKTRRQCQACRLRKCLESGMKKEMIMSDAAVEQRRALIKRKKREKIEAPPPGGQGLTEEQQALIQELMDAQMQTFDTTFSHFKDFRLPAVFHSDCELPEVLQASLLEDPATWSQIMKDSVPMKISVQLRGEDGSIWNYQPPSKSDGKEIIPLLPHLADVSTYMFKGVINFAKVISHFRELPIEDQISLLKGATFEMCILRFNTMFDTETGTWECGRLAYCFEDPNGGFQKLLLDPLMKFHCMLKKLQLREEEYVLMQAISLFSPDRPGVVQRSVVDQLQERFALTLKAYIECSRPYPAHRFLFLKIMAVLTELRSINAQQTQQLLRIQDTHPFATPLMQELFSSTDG
Procedure, shortened: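 Cell-based rPXR activation assay: rPXR cells, 2,000 per well, rested 5hr at 37 C, then exposed to compounds in DMSO for 24 hr at 37 C. Luciferase activity read by One-Glo luminescence after 30 min at room temperature.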

[14] = qHTS assay to identify small molecule antagonists of the thyroid receptor (TR) signaling pathway (AID 743065); also: nearly all actives have a fitted effect of over 55% in size; also: potency is read from the fitted curve at half-maximal effect
Procedure, shortened: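 GH3.TRE-Luc rat pituitary cells (two TREs driving luciferase) were dosed with compound, then stimulated with 1 nM T3 (final) for 23.5 h at 37 C. ONE-Glo luminescence was the read-out, with CellTiter-Fluor fluorescence as the cytotoxicity counter-screen.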

[15] = qHTS assay to identify small molecule antagonists of the estrogen receptor alpha (ER-alpha) signaling pathway - cell viability counter screen (AID 743074; calls by dose curve;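 also: HEK293 cells carrying ER-alpha-UAS-bla reporter stimulated with 17beta-estradiol; nearly all actives have a fitted effect of over 45% in size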)
[16] = molecular target: Nuclear receptor subfamily 1 group I member 2 (Homo sapiens) (UniProt O75469); assay: CYP3A4 induction through human pregnane X receptor (PXR) by small molecules, qHTS assay (AID 1346984); also: nearly all actives have a fitted effect of over 40% in size
Procedure, shortened: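 DPX-2 cells (HepG2 co-transfected with PXR and CYP3A4 promoter-luciferase) treated with compounds 24 h at 37C; luciferin-IPA CYP3A4 substrate 3uM final added for 3 h, then One-Glo; luminescence read. qHTS format.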

[17] = molecular target: Nuclear receptor subfamily 1 group I member 2 (Homo sapiens) (UniProt O75469); assay: Human pregnane X receptor (PXR) activation by small molecules, qHTS assay (AID 1346985); also: nearly all actives have a fitted effect of over 40% in size
Procedure, shortened: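 DPX-2 cells (HepG2 co-transfected with a PXR response element and a CYP3A4-promoter luciferase construct) were seeded at 2,000 per well, rested 5 hr at 37C, then exposed to DMSO-dissolved compounds for 24 hr. Activation was read as luciferase luminescence.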

Compound	Potency [1]	Potency [2]	Potency [3]	Potency [4]	Potency [5]	Potency [6]	Potency [7]	Potency (Aromatase (Homo sapiens))	Potency [8]	Potency [9]	Potency [10]	Potency [11]	Potency [12]	max activation [13]	Potency [14]	Potency [15]	Potency [16]	Potency [17]	PLD induction [12]
O=C(O)[C@H](CC(=O)N1C[C@H]2CCCC[C@H]2C1)Cc1ccccc1	inactive	inactive	inactive	inactive	33.5 µM (active)	inactive	inactive	inactive	inactive	inactive	inactive	inactive	inactive	-2.62%					
CC(C(=O)O)c1ccc(N2Cc3ccccc3C2=O)cc1 (configuration not stated)			inactive		0.119 µM (active)	16.8 µM (active)	inactive		inactive	0.0596 µM (active)	inactive	inactive	inactive		7.5 µM (active)	inactive	inactive	inactive	
O=S(=O)(O)Oc1ccc(C(c2ccc(OS(=O)(=O)O)cc2)c2ccccn2)cc1	inactive	inactive	inactive	inactive	inactive	inactive		inactive	inactive	inactive	inactive	inactive	inactive		inactive	inactive			
Cn1nnnc1SCC1=C(C(=O)O)N2C(=O)[C@@H](NC(=O)[C@H](O)c3ccccc3)[C@H]2SC1	inactive	inactive	inactive	inactive	inactive	inactive	inactive	inactive	inactive		inactive	inactive	inactive		inactive	inactive			
CCCCCCCCCCCCCCCC(=O)O[C@@H]1[C@@H](O)[C@@H](O)[C@@H]([C@H](NC(=O)[C@@H]2C[C@@H](CCC)CN2C)[C@H](C)Cl)O[C@@H]1SC	inactive	inactive	inactive	inactive	inactive	inactive	inactive	inactive	inactive	inactive	inactive	inactive	inactive		inactive	inactive			
CCOC(=O)Cc1cccc(-c2cc(CCCCCCc3ccc(O[C@H]4O[C@H](COC(C)=O)[C@@H](OC(C)=O)[C@H](OC(C)=O)[C@@H]4OC(C)=O)c(-c4cccc(CC(=O)OCC)c4)c3)ccc2O[C@H]2O[C@H](COC(C)=O)[C@@H](OC(C)=O)[C@H](OC(C)=O)[C@@H]2OC(C)=O)c1	inactive	inactive	inactive	inactive	inactive	inactive		inactive	inactive	inactive	inactive	inactive	inactive		inactive	inactive			
CC1(C)S[C@@H]2[C@H](NC(=O)[C@H](N)c3ccccc3)C(=O)N2[C@H]1C(=O)OCOC(=O)[C@@H]1N2C(=O)C[C@H]2S(=O)(=O)C1(C)C	inactive	inactive	13.4 µM [inconclusive] (active)	inactive	inactive	inactive	inactive	inactive	inactive	inactive	inactive		inactive		inactive	inactive			
Cn1nnnc1SCC1=C(C(=O)O)N2C(=O)[C@@H](NC(=O)[C@H](OC=O)c3ccccc3)[C@H]2SC1	inactive	inactive	inactive	inactive	inactive	inactive	inactive	inactive	inactive	inactive	inactive	inactive	inactive		inactive	inactive			
Cc1nnc(C(C)C)n1C1C[C@H]2CC[C@@H](C1)N2CC[C@H](NC(=O)C1CCC(F)(F)CC1)c1ccccc1 (some centres not stated)	inactive	inactive	inactive	inactive	inactive	inactive		inactive	inactive	inactive		inactive			inactive	inactive			-2.27% [at 7.66 µM]
CC1=C(/C=C/C(C)=C/C=C/C(C)=C/C=C/C=C(C)/C=C/C=C(C)/C=C/C2=C(C)C[C@@H](O)CC2(C)C)C(C)(C)C[C@H](O)C1	29.8 µM (active)						inactive				inactive		inactive			inactive	inactive	inactive	
NCCCC[C@H](NC(=O)[C@@H]1CCCN1C(=O)[C@@H]1CSSC[C@H](N)C(=O)N[C@@H](Cc2ccccc2)C(=O)N[C@@H](Cc2ccccc2)C(=O)N[C@@H](CCC(N)=O)C(=O)N[C@@H](CC(N)=O)C(=O)N1)C(=O)NCC(N)=O	inactive	inactive	inactive	inactive	inactive	inactive		inactive	inactive	inactive	inactive	inactive	inactive		inactive	inactive			
CC[C@H](C)CCCCC(=O)N[C@@H](CCN)C(=O)N[C@H](C(=O)N[C@@H](CCN)C(=O)N[C@H]1CCNC(=O)[C@H]([C@@H](C)O)NC(=O)[C@H](CCN)NC(=O)[C@H](CCN)NC(=O)[C@H](CC(C)C)NC(=O)[C@@H](CC(C)C)NC(=O)[C@H](CCN)NC1=O)[C@@H](C)O (X2-[Dab]T[Dab][Dab][Dab][dL]L[Dab][Dab]T; lactam 4-C)	inactive	inactive	inactive	inactive	inactive	inactive	inactive	inactive	inactive	inactive		inactive	inactive		inactive	inactive			
COc1cc(C[C@@H]2NCCc3cc(O)c(O)cc32)cc(OC)c1OC	inactive	inactive	inactive	inactive	inactive	inactive		inactive	inactive		inactive	inactive	inactive		inactive	inactive			
COc1ccc(CCNC[C@H](O)c2ccc(O)cc2)cc1OC			inactive	inactive	inactive	inactive	inactive	inactive	inactive		inactive	inactive	inactive			inactive	inactive	inactive	
